PMC7862700, “An all-to-all approach to the identification of sequence-specific readers for epigenetic DNA modifications on cytosine”

Assays:
Experiment in all cases: DAPPL (digital affinity profiling via proximity ligation, sequencing); 10 mM Tris-HCl pH 7.5, 50 mM NaCl, 1 mM DTT, 4% glycerol, room temperature, 30 min; GST-TFs on glutathione beads, 16-mer random dsDNA library, 0.1% formaldehyde crosslink after washing; high values mean tight binding
Conditions in all cases: protein: recombinant; tags: N-terminal GST; dsDNA, one strand shown
ERF = target: T1, ERF (Homo sapiens, UniProt P50548 1-548)
T1 sequence: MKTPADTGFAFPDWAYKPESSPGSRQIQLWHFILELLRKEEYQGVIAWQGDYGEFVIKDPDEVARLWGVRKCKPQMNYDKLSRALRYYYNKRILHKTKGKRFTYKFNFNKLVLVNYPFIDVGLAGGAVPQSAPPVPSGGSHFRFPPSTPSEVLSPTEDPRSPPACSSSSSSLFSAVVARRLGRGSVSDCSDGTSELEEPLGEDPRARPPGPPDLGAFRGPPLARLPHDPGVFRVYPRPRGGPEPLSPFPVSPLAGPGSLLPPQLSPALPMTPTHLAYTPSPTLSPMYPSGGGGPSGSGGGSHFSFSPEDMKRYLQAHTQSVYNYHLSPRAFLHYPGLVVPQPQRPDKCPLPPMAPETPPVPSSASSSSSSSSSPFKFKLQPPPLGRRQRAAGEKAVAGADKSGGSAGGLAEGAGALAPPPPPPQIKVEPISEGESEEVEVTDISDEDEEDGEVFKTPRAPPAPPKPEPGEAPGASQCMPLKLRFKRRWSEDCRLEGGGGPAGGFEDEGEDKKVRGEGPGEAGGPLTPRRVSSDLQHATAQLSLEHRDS
Outline: (§1)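 GST fusions of human transcription factors were expressed in yeast and captured with glutathione beads. Once given DNA barcodes and pooled alongside a tag-only sample, they were incubated for 30 min at room temperature with 200 nmole of a random double-stranded 16-mer DNA library in Tris/NaCl/DTT/glycerol buffer, then washed, crosslinked (0.1% formaldehyde), proximity-ligated, PCR-amplified and sequenced on an Illumina NextSeq500. The binding signal of each hexamer is its read frequency for a factor divided by its frequency for the tag-only sample.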

ETV3L = target: T2, ETV3L (Homo sapiens, UniProt Q6ZN32 1-361)
T2 sequence: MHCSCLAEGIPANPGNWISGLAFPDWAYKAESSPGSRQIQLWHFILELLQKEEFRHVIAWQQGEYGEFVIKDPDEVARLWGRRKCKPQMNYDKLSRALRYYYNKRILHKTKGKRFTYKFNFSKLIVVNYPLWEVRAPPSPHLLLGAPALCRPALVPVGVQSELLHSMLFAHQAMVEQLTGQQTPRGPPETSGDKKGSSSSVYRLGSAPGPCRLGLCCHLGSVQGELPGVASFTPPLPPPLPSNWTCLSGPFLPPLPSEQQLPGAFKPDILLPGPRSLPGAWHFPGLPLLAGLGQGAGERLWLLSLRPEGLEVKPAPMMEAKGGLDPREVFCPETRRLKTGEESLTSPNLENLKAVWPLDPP
Outline: as §1

ETS2 = target: T3, ETS2 (Homo sapiens, UniProt P15036 1-469)
T3 sequence: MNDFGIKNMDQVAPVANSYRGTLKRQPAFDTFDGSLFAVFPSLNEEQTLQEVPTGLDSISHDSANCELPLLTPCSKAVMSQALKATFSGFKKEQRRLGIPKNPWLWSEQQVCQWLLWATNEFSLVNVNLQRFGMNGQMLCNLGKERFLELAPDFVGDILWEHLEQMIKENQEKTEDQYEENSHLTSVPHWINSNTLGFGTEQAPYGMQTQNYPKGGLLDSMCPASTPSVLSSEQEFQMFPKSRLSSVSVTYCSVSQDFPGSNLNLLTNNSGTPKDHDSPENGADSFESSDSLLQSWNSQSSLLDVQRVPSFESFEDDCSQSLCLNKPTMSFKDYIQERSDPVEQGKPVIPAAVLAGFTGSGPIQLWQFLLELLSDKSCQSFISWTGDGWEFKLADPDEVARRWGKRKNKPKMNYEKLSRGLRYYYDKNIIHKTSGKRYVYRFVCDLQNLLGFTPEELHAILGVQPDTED
Outline: as §1

SPDEF = target: T4, SPDEF (Homo sapiens, UniProt O95238 1-335)
T4 sequence: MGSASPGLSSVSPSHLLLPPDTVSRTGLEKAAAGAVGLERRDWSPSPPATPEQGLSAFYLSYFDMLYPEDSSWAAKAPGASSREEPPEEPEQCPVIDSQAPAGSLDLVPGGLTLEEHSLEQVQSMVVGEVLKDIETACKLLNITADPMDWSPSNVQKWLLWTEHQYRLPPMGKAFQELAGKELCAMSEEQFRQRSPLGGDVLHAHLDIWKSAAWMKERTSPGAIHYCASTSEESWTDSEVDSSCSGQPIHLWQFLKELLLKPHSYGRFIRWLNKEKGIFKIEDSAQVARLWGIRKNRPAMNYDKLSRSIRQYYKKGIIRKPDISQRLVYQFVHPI
Outline: as §1

ETV7 = target: T5, ETV7 (Homo sapiens, UniProt Q9Y603 1-341)
T5 sequence: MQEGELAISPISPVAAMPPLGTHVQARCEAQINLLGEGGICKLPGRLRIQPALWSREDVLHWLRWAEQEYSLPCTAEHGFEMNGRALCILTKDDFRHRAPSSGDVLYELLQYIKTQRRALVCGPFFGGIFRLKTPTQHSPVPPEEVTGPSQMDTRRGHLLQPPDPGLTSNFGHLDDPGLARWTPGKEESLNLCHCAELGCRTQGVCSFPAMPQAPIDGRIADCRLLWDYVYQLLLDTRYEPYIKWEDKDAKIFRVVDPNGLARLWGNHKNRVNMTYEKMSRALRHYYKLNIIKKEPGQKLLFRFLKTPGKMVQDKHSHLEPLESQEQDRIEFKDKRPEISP
Outline: as §1

ELF5 = target: T6, ELF5 (Homo sapiens, UniProt Q9UKW6-2 1-255)
T6 sequence: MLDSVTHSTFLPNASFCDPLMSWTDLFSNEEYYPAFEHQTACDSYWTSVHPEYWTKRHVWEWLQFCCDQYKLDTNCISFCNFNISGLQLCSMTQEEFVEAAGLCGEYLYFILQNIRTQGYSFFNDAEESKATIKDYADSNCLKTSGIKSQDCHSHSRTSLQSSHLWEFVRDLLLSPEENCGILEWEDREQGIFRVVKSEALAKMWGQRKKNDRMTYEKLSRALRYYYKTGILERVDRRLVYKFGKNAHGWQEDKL
Outline: as §1

ETV3 = target: T7, ETV3 (Homo sapiens, UniProt P41162-2 1-143)
T7 sequence: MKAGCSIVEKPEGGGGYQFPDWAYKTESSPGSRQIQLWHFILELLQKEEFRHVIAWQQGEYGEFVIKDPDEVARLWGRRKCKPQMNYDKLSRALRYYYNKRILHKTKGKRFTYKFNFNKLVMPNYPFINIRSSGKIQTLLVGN
Outline: as §1

ETV6 = ETV6 (Homo sapiens, UniProt P41212 1-452)
ETV6, sequence (P41212 whole entry): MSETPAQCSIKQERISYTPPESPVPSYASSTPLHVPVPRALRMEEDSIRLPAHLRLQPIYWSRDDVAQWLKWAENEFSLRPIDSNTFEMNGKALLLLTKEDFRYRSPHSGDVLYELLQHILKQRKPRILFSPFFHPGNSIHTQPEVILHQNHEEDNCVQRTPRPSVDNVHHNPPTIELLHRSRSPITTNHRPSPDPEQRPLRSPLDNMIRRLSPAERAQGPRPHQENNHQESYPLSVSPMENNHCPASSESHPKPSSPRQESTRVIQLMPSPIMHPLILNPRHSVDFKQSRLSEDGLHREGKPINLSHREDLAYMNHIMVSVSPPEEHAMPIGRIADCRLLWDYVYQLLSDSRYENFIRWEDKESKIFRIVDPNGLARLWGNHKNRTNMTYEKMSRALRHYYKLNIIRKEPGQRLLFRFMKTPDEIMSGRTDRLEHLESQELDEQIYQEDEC
Outline: as §1

CTGAAC
binding signal (ERF): 1.33 fold enrichment (6-mer frequency, TF over GST control) | binding signal (ETV3L): 1.3 fold enrichment (6-mer frequency, TF over GST control) | binding signal (ETS2): 1.32 fold enrichment (6-mer frequency, TF over GST control) | binding signal (SPDEF): 1.47 fold enrichment (6-mer frequency, TF over GST control) | binding signal (ETV7): 1.21 fold enrichment (6-mer frequency, TF over GST control) | binding signal (ELF5): 1.41 fold enrichment (6-mer frequency, TF over GST control) | binding signal (ETV3): 1.47 fold enrichment (6-mer frequency, TF over GST control) | binding signal (ETV6): 1.29 fold enrichment (6-mer frequency, TF over GST control)

ATTTGG
binding signal (ERF): 1.54 fold enrichment (6-mer frequency, TF over GST control) | binding signal (ETV3L): 1.46 fold enrichment (6-mer frequency, TF over GST control) | binding signal (ETS2): 1.38 fold enrichment (6-mer frequency, TF over GST control) | binding signal (SPDEF): 1.34 fold enrichment (6-mer frequency, TF over GST control) | binding signal (ETV7): 1.41 fold enrichment (6-mer frequency, TF over GST control) | binding signal (ELF5): 1.37 fold enrichment (6-mer frequency, TF over GST control) | binding signal (ETV3): 1.35 fold enrichment (6-mer frequency, TF over GST control) | binding signal (ETV6): 1.45 fold enrichment (6-mer frequency, TF over GST control)

TCCGCC
binding signal (ERF): 1.48 fold enrichment (6-mer frequency, TF over GST control) | binding signal (ETV3L): 1.59 fold enrichment (6-mer frequency, TF over GST control) | binding signal (ETS2): 1.54 fold enrichment (6-mer frequency, TF over GST control) | binding signal (SPDEF): 1.83 fold enrichment (6-mer frequency, TF over GST control) | binding signal (ETV7): 1.49 fold enrichment (6-mer frequency, TF over GST control) | binding signal (ELF5): 2.2 fold enrichment (6-mer frequency, TF over GST control) | binding signal (ETV3): 1.75 fold enrichment (6-mer frequency, TF over GST control) | binding signal (ETV6): 1.63 fold enrichment (6-mer frequency, TF over GST control)

TAGATG
binding signal (ERF): 1.54 fold enrichment (6-mer frequency, TF over GST control) | binding signal (ETV3L): 1.36 fold enrichment (6-mer frequency, TF over GST control) | binding signal (ETS2): 1.3 fold enrichment (6-mer frequency, TF over GST control) | binding signal (SPDEF): 1.35 fold enrichment (6-mer frequency, TF over GST control) | binding signal (ETV7): 1.33 fold enrichment (6-mer frequency, TF over GST control) | binding signal (ELF5): 1.27 fold enrichment (6-mer frequency, TF over GST control) | binding signal (ETV3): 1.22 fold enrichment (6-mer frequency, TF over GST control) | binding signal (ETV6): 1.24 fold enrichment (6-mer frequency, TF over GST control)

TCCTCA
binding signal (ERF): 1.32 fold enrichment (6-mer frequency, TF over GST control) | binding signal (ETV3L): 1.62 fold enrichment (6-mer frequency, TF over GST control) | binding signal (ETS2): 1.56 fold enrichment (6-mer frequency, TF over GST control) | binding signal (SPDEF): 1.59 fold enrichment (6-mer frequency, TF over GST control) | binding signal (ETV7): 1.38 fold enrichment (6-mer frequency, TF over GST control) | binding signal (ELF5): 2.13 fold enrichment (6-mer frequency, TF over GST control) | binding signal (ETV3): 1.61 fold enrichment (6-mer frequency, TF over GST control) | binding signal (ETV6): 1.54 fold enrichment (6-mer frequency, TF over GST control)

TCGACC
binding signal (ERF): 1.31 fold enrichment (6-mer frequency, TF over GST control) | binding signal (ETV3L): 1.33 fold enrichment (6-mer frequency, TF over GST control) | binding signal (ETS2): 1.24 fold enrichment (6-mer frequency, TF over GST control) | binding signal (SPDEF): 1.37 fold enrichment (6-mer frequency, TF over GST control) | binding signal (ETV7): 1.21 fold enrichment (6-mer frequency, TF over GST control) | binding signal (ELF5): 1.28 fold enrichment (6-mer frequency, TF over GST control) | binding signal (ETV3): 1.27 fold enrichment (6-mer frequency, TF over GST control) | binding signal (ETV6): 1.3 fold enrichment (6-mer frequency, TF over GST control)

ATAAAT
binding signal (ERF): 1.19 fold enrichment (6-mer frequency, TF over GST control) | binding signal (ETV3L): 1.18 fold enrichment (6-mer frequency, TF over GST control) | binding signal (ETS2): 1.19 fold enrichment (6-mer frequency, TF over GST control) | binding signal (SPDEF): 1.17 fold enrichment (6-mer frequency, TF over GST control) | binding signal (ETV7): 1.14 fold enrichment (6-mer frequency, TF over GST control) | binding signal (ELF5): 1.08 fold enrichment (6-mer frequency, TF over GST control) | binding signal (ETV3): 1.19 fold enrichment (6-mer frequency, TF over GST control) | binding signal (ETV6): 1.25 fold enrichment (6-mer frequency, TF over GST control)
